Test results taken from PubChem BioAssay (NCI).
Compounds without any hit were thinned out: in the full panel of roughly 83,000, 20% have a hit.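 Testing used 96-well plates and a 48-hour single-concentration exposure. Example: -40 means 40% of the starting cells died.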

How the values were obtained:
Assay in all cases: NCI-60 one-dose screen, 48 h (100 = growth as untreated, 0 = no growth, -100 = all killed); active = growth percent below 10; inactive = the rest
HCT-15 colon = conditions: 10 µM unless noted
HT29 colon = conditions: 10 µM unless noted
SNB-75 CNS = conditions: 10 µM unless noted
SNB-19 CNS = conditions: 10 µM unless noted
U251 CNS = conditions: 10 µM unless noted
PC-3 prostate = conditions: 10 µM unless noted
SK-MEL-5 melanoma = conditions: 10 µM unless noted
UACC-62 melanoma = conditions: 10 µM unless noted
LOX IMVI melanoma = conditions: 10 µM
SK-MEL-28 melanoma = conditions: 10 µM unless noted
SK-MEL-2 melanoma = conditions: 10 µM unless noted
SN12C renal = conditions: 10 µM unless noted
UO-31 renal = conditions: 10 µM unless noted
TK-10 renal = conditions: 10 µM unless noted
ACHN renal = conditions: 10 µM unless noted
CAKI-1 renal = conditions: 10 µM unless noted
A498 renal = conditions: 10 µM unless noted
CCRF-CEM leukemia = conditions: 10 µM unless noted
MOLT-4 leukemia = conditions: 10 µM unless noted

Measured: growth

CC(=O)c1cccs1
inactive: HCT-15 colon 99.5% | HT29 colon 99.8% | SNB-75 CNS 96% | SNB-19 CNS 102% | U251 CNS 101% | PC-3 prostate 98.3% | SK-MEL-5 melanoma 110% | UACC-62 melanoma 94.2% | LOX IMVI melanoma 93.1% | SK-MEL-28 melanoma 98.1% | SK-MEL-2 melanoma 112% | SN12C renal 96.8% | UO-31 renal 106% | TK-10 renal 103% | ACHN renal 102% | CAKI-1 renal 102% | A498 renal 76.6% | CCRF-CEM leukemia 113% | MOLT-4 leukemia 95.4%

O=S1(=O)c2ccccc2Oc2ccccc21
inactive: HCT-15 colon 101% | HT29 colon 99.6% | SNB-75 CNS 80.5% | SNB-19 CNS 104% | U251 CNS 94% | PC-3 prostate 92.7% | SK-MEL-5 melanoma 108% | UACC-62 melanoma 102% | LOX IMVI melanoma 102% | SK-MEL-28 melanoma 99.4% | SK-MEL-2 melanoma 100% | SN12C renal 96.8% | UO-31 renal 93.9% | TK-10 renal 101% | ACHN renal 99.7% | CAKI-1 renal 92.9% | A498 renal 99.7% | CCRF-CEM leukemia 127% | MOLT-4 leukemia 111%

CCCC(=O)CC(=O)c1ccccc1
inactive: HCT-15 colon 103% | HT29 colon 91.1% | SNB-75 CNS 105% | SNB-19 CNS 103% | U251 CNS 86% | PC-3 prostate 94.7% | SK-MEL-5 melanoma 99.5% | UACC-62 melanoma 103% | LOX IMVI melanoma 97.5% | SK-MEL-28 melanoma 107% | SK-MEL-2 melanoma 78.5% | SN12C renal 96.3% | UO-31 renal 90.8% | TK-10 renal 94.8% | ACHN renal 105% | CAKI-1 renal 107% | A498 renal 70.4% | MOLT-4 leukemia 107%

CC(C)C(C)(C)C(=O)C(C)(C)C(C)(C)C
inactive: HCT-15 colon 96.9% | HT29 colon 98.1% | SNB-75 CNS 109% | SNB-19 CNS 102% | U251 CNS 92.9% | PC-3 prostate 98.8% | SK-MEL-5 melanoma 101% | UACC-62 melanoma 102% | LOX IMVI melanoma 93.3% | SK-MEL-28 melanoma 104% | SK-MEL-2 melanoma 99.9% | SN12C renal 98.2% | UO-31 renal 95.5% | TK-10 renal 96.2% | ACHN renal 99.3% | CAKI-1 renal 104% | A498 renal 83.9% | CCRF-CEM leukemia 107% | MOLT-4 leukemia 110%

ClCC(Cl)C1CCC(Cl)C(Cl)C1 (stereo not given)
inactive: HCT-15 colon 99% | HT29 colon 103% | SNB-75 CNS 89.6% | SNB-19 CNS 99.8% | U251 CNS 99.6% | PC-3 prostate 102% | SK-MEL-5 melanoma 105% | UACC-62 melanoma 103% | LOX IMVI melanoma 95.9% | SK-MEL-28 melanoma 103% | SK-MEL-2 melanoma 110% | SN12C renal 104% | UO-31 renal 86.3% | TK-10 renal 100% | ACHN renal 99.3% | CAKI-1 renal 97.2% | A498 renal 85.5% | CCRF-CEM leukemia 97.5% | MOLT-4 leukemia 105%

Cc1ccc(S(=O)(=O)NC(=O)NCCSSCCNC(=O)NS(=O)(=O)c2ccc(C)cc2)cc1
inactive: HCT-15 colon 96.7% | HT29 colon 108% | SNB-75 CNS 85.5% | SNB-19 CNS 99.4% | U251 CNS 98.6% | PC-3 prostate 96.6% | SK-MEL-5 melanoma 97.8% | UACC-62 melanoma 101% | LOX IMVI melanoma 98.2% | SK-MEL-28 melanoma 109% | SK-MEL-2 melanoma 112% | SN12C renal 100% | UO-31 renal 90.3% | TK-10 renal 102% | ACHN renal 96.2% | CAKI-1 renal 96.5% | A498 renal 93.1% | CCRF-CEM leukemia 99.1% | MOLT-4 leukemia 110%

COC1CC(OC(=O)c2ccc([N+](=O)[O-])cc2)C(COC(=O)c2ccc([N+](=O)[O-])cc2)O1 (stereo not given)
inactive: HCT-15 colon 100% | HT29 colon 121% | SNB-75 CNS 87.3% | SNB-19 CNS 101% | U251 CNS 97.2% | PC-3 prostate 89.8% | SK-MEL-5 melanoma 95.7% | UACC-62 melanoma 98.1% | LOX IMVI melanoma 103% | SK-MEL-28 melanoma 101% | SK-MEL-2 melanoma 127% | SN12C renal 98.9% | UO-31 renal 95.6% | TK-10 renal 124% | ACHN renal 112% | CAKI-1 renal 94% | A498 renal 83.5% | CCRF-CEM leukemia 98.1% | MOLT-4 leukemia 103%

COC(CCCl)c1ccc(Cl)cc1 (stereo not given)
inactive: HCT-15 colon 98.3% | HT29 colon 93.6% | SNB-75 CNS 84.4% | SNB-19 CNS 110% | U251 CNS 93.3% | PC-3 prostate 108% | SK-MEL-5 melanoma 101% | UACC-62 melanoma 107% | LOX IMVI melanoma 101% | SK-MEL-28 melanoma 106% | SK-MEL-2 melanoma 83.5% | SN12C renal 106% | UO-31 renal 84.5% | TK-10 renal 86.3% | ACHN renal 88.9% | CAKI-1 renal 101% | A498 renal 109% | MOLT-4 leukemia 95%
